# Where two headings read alike, the source gives them in different places.
# Experiments:
# Set-up in all cases: species or system human, MV4-11 + K-562 + COLO205 + SK-N-BE2 + OVCAR-8
# IRAK4 = details: read-out: apparent Kd, n = 1
# JAK1 = details: read-out: apparent Kd, n = 1
# PIK3CA = details: read-out: apparent Kd, n = 1
# ACAD11 = details: read-out: apparent Kd, n = 1
# ATR = details: read-out: apparent Kd, n = 1
# MAP2K1 = details: read-out: apparent Kd, n = 1
# AKT2 = details: read-out: apparent Kd, n = 1
# NQO2 = details: read-out: apparent Kd, compound concentrations: 100 nM and 1000 nM (sheet 'Samples'), n = 1
# NLK = details: read-out: apparent Kd; compound concentrations:100 nM and 1000 nM (sheet 'Samples'); n = 1
# MAP4K1 = details: read-out: apparent Kd, n = 1
# DJA1 = tested on: T1, DJA1; details: read-out: apparent Kd; compound concentrations: 100 nM and 1000 nM (sheet 'Samples'), CATDS: 9.7728158080224396E-3; n = 1
# T1 construct: gene DNAJA1
# ICK = details: read-out: apparent Kd; compound concentrations: 100 nM and 1000 nM (sheet 'Samples'), CATDS: 1.28060195349982E-2; n = 1
# [1] = compound concentrations:100 nM and 1000 nM (sheet 'Samples')
structure (smiles),measurement,setting,value
Cc1cccc(Nc2nc(N[C@H]3CCNC3)ncc2C(N)=O)c1.Cl [GSK2197149A],potency estimated from few doses,IRAK4; [1],1570 nM
same,potency estimated from few doses,JAK1; [1],1240 nM
same,potency estimated from few doses,PIK3CA; [1],110 nM
CNCc1ccc(-c2cc(-c3nc(-c4ccc(S(=O)(=O)C(C)C)cc4)cnc3N)on2)cc1 [VE-822],potency estimated from few doses,ACAD11; [1],321 nM
same,potency estimated from few doses,"ATR; compound concentrations: 100 nM and 1000 nM (sheet 'Samples'), CATDS: 0.44999345055434797",7.76 nM
same,potency estimated from few doses,MAP2K1; [1],2120 nM
CN(c1ccc(NC(=O)NCCN2CCOCC2)cc1)c1ccnc(Nc2ccc(CS(C)(=O)=O)cc2)n1.Cl [GW830365A],potency estimated from few doses,"PIK3CA; compound concentrations: 100 nM and 1000 nM (sheet 'Samples'), CATDS: 0.11596893366526",201 nM
c1ccc(-c2n[nH]cc2Nc2ccnc3ccccc23)nc1 [GW694077X],potency estimated from few doses,"ACAD11; compound concentrations: 100 nM and 1000 nM (sheet 'Samples'), CATDS: 2.4414312635225699E-2",1600 nM
same,potency estimated from few doses,"AKT2; compound concentrations: 100 nM and 1000 nM (sheet 'Samples'), CATDS: 2.2309238886047199E-2",2350 nM
same,potency estimated from few doses,NQO2; CATDS: 2.8699790095599101E-2,903 nM
same,potency estimated from few doses,"PIK3CA; compound concentrations: 100 nM and 1000 nM (sheet 'Samples'), CATDS: 4.8537913419409703E-2",212 nM
CNc1cc(-c2ccc3c(N)n[nH]c3c2)nc(N)n1 [GSK2224810A],potency estimated from few doses,AKT2; [1],1880 nM
same,potency estimated from few doses,ATR; [1],814 nM
same,potency estimated from few doses,NLK,1610 nM
same,potency estimated from few doses,PIK3CA; [1],245 nM
O=C(O)C(F)(F)F.O=c1[nH]ccc2nc(N[C@@H]3CCNC3)nc(Nc3cc(Cl)cc(Cl)c3)c12 [GSK2188764A],potency estimated from few doses,MAP4K1; [1],1030 nM
COc1cc[nH]c1/C=C1\C(=O)Nc2ccc(F)c(C#CC3(O)CCNCC3)c21.Cl [RO0282986-001],potency estimated from few doses,DJA1,1450 nM
same,potency estimated from few doses,ICK,593 nM
same,potency estimated from few doses,"IRAK4; compound concentrations: 100 nM and 1000 nM (sheet 'Samples'), CATDS: 1.1177652842318E-2",889 nM
same,potency estimated from few doses,"JAK1; compound concentrations: 100 nM and 1000 nM (sheet 'Samples'), CATDS: 1.5080552204992799E-2",391 nM
same,potency estimated from few doses,"MAP2K1; compound concentrations: 100 nM and 1000 nM (sheet 'Samples'), CATDS: 1.0458763538178499E-2",1120 nM
same,potency estimated from few doses,"MAP4K1; compound concentrations: 100 nM and 1000 nM (sheet 'Samples'), CATDS: 1.0790478017061501E-2",1000 nM
same,potency estimated from few doses,NQO2; CATDS: 1.2433043587811299E-2,644 nM
